Compound activity deposited in PubChem by National Center for Advancing Translational Sciences (NCATS).
TGFb inhibitor = inhibitors of TGF-b signaling; AID 588855; Potency, µM (doses to about 46.1 µM), without a hit: at the top dose activity, negative = inhibition, hits mostly inhibitors; HepG2 CAGA-GFP TGF-b/SMAD3 reporter, GFP fluorescence, 18 h; TGF-beta stimulated, 500 pg/mL final; 1.2% of 410,000 active; further: potency means the concentration at half of the fitted maximal effect; on the % scale 0 is the no-effect control and ±100 the full control effect; nearly all actives have a fitted effect of over 65% in size
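HEPG2 CAGA-GFP reporter cells (1000/well, DMEM with 1% FBS) received compounds, then recombinant TGF-beta at 500 pg/mL final for 18 hours at 37 degrees C. Per-cell GFP summed per well was normalised to unstimulated and stimulated DMSO controls before curve fitting.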
IL1B secr inh = inflammasome signaling inhibition, IL-1 beta readout | THP-1 LPS/ATP IL-1B secretion, AlphaLISA, 16 h; stronger effect = lower value | 4.7% of 360,000 active | activity change, % at 57.5 µM; in the data active means activity change below about -50%; inconclusive means mostly about -30% to -49%; further: on the % scale 0 is the no-effect control and ±100 the full control effect
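Secreted IL-1B measured by AlphaLISA bead assay after 16 h compound exposure of THP-1 cells; compounds (final up to 57.5 uM) added 1 h before LPS (250 ng/mL) and ATP (1.25 mM) stimulation; lower signal means less secretion.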
ATXN2 expr inh = reduces ATXN2 reporter expression in HEK-293 cells; HEK-293 ATXN2-luciferase reporter, luminescence, 24 h; AID 1745845; Potency, µM (doses to about 57 µM), for inactives: top-dose activity change, negative = inhibition, most hits filed as inhibitors; 0.72% of 360,000 active; further: potency means the concentration at half of the fitted maximal effect; on the % scale 0 is the no-effect control and ±100 the full control effect; nearly all actives have a fitted effect of over 55% in size
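qHTS (up to 57 uM final) was run with 24 h compound exposure of reporter cells at 37 °C. Each well was multiplexed: SteadyGlo luminescence measured ATXN2-luciferase expression after a fluorogenic Gly-Phe-AFC viability readout (25 uM final).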
HepG2 viability = HepG2 cytotoxicity, counter-screen for TGF-b inhibitors; HepG2 CAGA-GFP viability, ATP luminescence, 18 h; AID 588856; 0.76% of 410,000 active; Potency, µM (titrated, usually from 46.1 µM), for inactives: top-dose activity change, negative = cytotoxicity, usual class: cytotoxic; further: potency means the concentration at half of the fitted maximal effect
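CellTiter-Glo luminescence gave cytotoxicity after 18 hours at 37 degrees C. The cells were HepG2 CAGA-GFP in 1% FBS DMEM, stimulated with 500 pg/mL TGF-beta after compound addition. %Activity was normalised to no-cell wells (complete cell-killing) and DMSO (no toxicity), and curves were fitted and classified.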
ATXN viability = cell viability loss in ATXN counter-screen; S2 cells (HEK-293 line with an ATXN2-luciferase reporter) viability, CellTiter-Fluor protease fluorescence, 24 h; Potency, µM (doses to about 56.7 µM), most hits filed as cytotoxic; 0.49% of 400,000 active; further: potency means the concentration at half of the fitted maximal effect; nearly all actives have a fitted effect of over 40% in size
* marks the source's active call; other numbers are inactive results; [ ] = dose if it differs, or a comment. Sampled rows, rich in hits. Any-hit rate of the full collection: about 5.7%. Unless noted, the call rests on the fitted dose curve; in most records, active means well fitted curve in the direction sought with a large enough effect; inconclusive means small, poorly fitted or top-dose-only effect, or another doubt; inactive means no such curve, though single readings can be large; an effect the other way counts as inactive or inconclusive.

For CCCCN(C)Cc1c(C(=O)N2CCc3ccccc3C2)nc2ccc(Cl)cn12 the results were TGFb inhibitor 13%, IL1B secr inh 29, ATXN2 expr inh -9%, HepG2 viability 0% and ATXN viability inactive.
For CCCCN1C(=N)N([C@@H](C)CN2CCC[C@H]2CN2C(N)=NC[C@H]2CC(C)C)C[C@H]1Cc1ccccc1 the results were TGFb inhibitor -2%, IL1B secr inh -54*, ATXN2 expr inh -3%, HepG2 viability -10% and ATXN viability inactive.
For C[C@]1(O)CC(=O)C=C[C@H]1Nc1ccccc1 the results were TGFb inhibitor inconclusive, IL1B secr inh -104*, ATXN2 expr inh inconclusive, HepG2 viability -20% and ATXN viability inconclusive.
Screening Cc1ccc(NC(=S)NC2CC3CCCC(C2)N3Cc2cccs2)cc1 (stereo unspecified) returned TGFb inhibitor -5%, IL1B secr inh -74*, ATXN2 expr inh -15%, HepG2 viability -24% and ATXN viability inactive.
For O=C(NCCS(=O)(=O)c1ccc(Br)cc1)c1ccc(Cl)cc1 the results were TGFb inhibitor 0%, IL1B secr inh -7, ATXN2 expr inh -3%, HepG2 viability -6% and ATXN viability inactive.
Screening O=C(N/N=C/C(Br)=C\c1ccccc1)c1cccs1 returned TGFb inhibitor inconclusive, ATXN2 expr inh 85%, HepG2 viability -13% and ATXN viability inactive.
`CC(C)Cc1ccc(C(C)C(N)=Nc2ccc(O)cc2)cc1` (stereo unspecified) gave TGFb inhibitor inconclusive, ATXN2 expr inh inconclusive, HepG2 viability 16µM* and ATXN viability inactive.
`O=C(C1COc2ccccc2O1)N1CCN(Cc2ccc(Br)cc2F)CC1` (stereo unspecified) gave TGFb inhibitor -27%, IL1B secr inh -63*, ATXN2 expr inh -22%, HepG2 viability -27% and ATXN viability inactive.
For CC(NC(=S)Nc1ccccc1OC(F)F)C(C)(C)C (stereo unspecified) the results were TGFb inhibitor 2%, IL1B secr inh 5, ATXN2 expr inh -3%, HepG2 viability 1% and ATXN viability inactive.
Screening Cc1ccc(C)c(S(=O)(=O)N2CCN(C(=O)c3ccccc3Cc3ccccc3)CC2)c1 returned TGFb inhibitor inconclusive, IL1B secr inh -59*, ATXN2 expr inh -29%, HepG2 viability 6% and ATXN viability inactive.
`O=C1[C@H](Cc2ccccc2)NCC=CC[C@H](c2ccc(Cl)cc2)N1Cc1ccc(Cl)cc1` gave TGFb inhibitor inconclusive, IL1B secr inh -66*, ATXN2 expr inh inconclusive, HepG2 viability -60% and ATXN viability 32µM*.
For COc1ccc(OCc2n(CC(=O)OC3CC(C)CCC3C(C)C)c3ccccc3[n+]2C)cc1 (stereo unspecified) the results were TGFb inhibitor inconclusive, IL1B secr inh -58*, ATXN2 expr inh inconclusive, HepG2 viability 14µM* and ATXN viability inconclusive.
Screening CC(C)C[C@H]1CN=C(Nc2ccccc2)N1CCC1CCCC1 returned TGFb inhibitor 11%, IL1B secr inh -24, ATXN2 expr inh -15%, HepG2 viability -3% and ATXN viability inconclusive.
`CC1CC=CC2C1C(=O)N(Cc1ccccc1)C2c1ccc(F)c(-c2ccc(N(C)C)cc2)c1` (stereo unspecified) gave TGFb inhibitor -5% and HepG2 viability -3%.
`CCN1CCC(N(Cc2ccc(F)cc2)C(=O)Nc2cccc(C(F)(F)F)c2)CC1` gave TGFb inhibitor inconclusive, ATXN2 expr inh 28µM*, HepG2 viability -96% and ATXN viability inactive.
For Cc1ccc(-c2noc(CCC(=O)NCC3CCN(Cc4cccc(C)c4)CC3)n2)cc1 the results were TGFb inhibitor 0%, IL1B secr inh -67*, ATXN2 expr inh -22%, HepG2 viability -14% and ATXN viability inactive.
`CCCCN(C)CCNC(=S)Nc1ccc2nc(N3CCN(CC)CC3)cc(C)c2c1` gave TGFb inhibitor -26%, IL1B secr inh -63*, ATXN2 expr inh inconclusive, HepG2 viability -35% and ATXN viability inconclusive.
Screening C/C(=N\NC(=O)c1cc(-c2ccccc2C)nc2ccccc12)c1cccnc1 returned TGFb inhibitor -1%, IL1B secr inh -4, ATXN2 expr inh -7%, HepG2 viability -8% and ATXN viability inconclusive.
For CCC(Oc1ccccc1)C(=O)Nc1cc(-c2ccccc2OC)nn1-c1ccccc1 (stereo unspecified) the results were TGFb inhibitor inconclusive, ATXN2 expr inh 13%, HepG2 viability -25% and ATXN viability inconclusive.
For O=C(c1ccc2snnc2c1)N1CCN(c2ccccn2)CC1 the results were TGFb inhibitor 12%, IL1B secr inh -85*, ATXN2 expr inh 6%, HepG2 viability 4% and ATXN viability inactive.
COc1ccc(S(=O)(=O)Nc2cccc(-c3ccc(N4CCC(C)CC4)nn3)c2)cc1OC was read as TGFb inhibitor -1%, ATXN2 expr inh -29%, HepG2 viability -24% and ATXN viability inactive.
For CCOC(=O)c1c(C)c(-c2ccccc2)n(CC(=O)NCc2cccc(OC)c2)c1C the results were TGFb inhibitor -23%, ATXN2 expr inh 3%, HepG2 viability -24% and ATXN viability inactive.
Screening O=C(Cc1csc(Nc2nc(=S)[nH]c3ccccc23)n1)NCCCN1CCN(c2ccccc2F)CC1 returned TGFb inhibitor inconclusive, IL1B secr inh -99*, ATXN2 expr inh inconclusive and HepG2 viability -58%.
Screening CCOc1ccc(NC(=O)CSc2nnc(CNC(=O)C34CC5CC(CC(C5)C3)C4)n2CC)cc1 returned TGFb inhibitor -29%, ATXN2 expr inh -6%, HepG2 viability -15% and ATXN viability inactive.
For Cc1ccc(Cl)cc1N1CCN(C(=O)c2ccc3c(c2)N(Cc2ccc(F)cc2)CCS3)CC1 the results were TGFb inhibitor -3%, ATXN2 expr inh -32%, HepG2 viability 0% and ATXN viability inactive.
`Cc1ccc(-n2nnnc2SC(C)C(=O)Nc2ccc(Cl)cn2)cc1` (stereo unspecified) gave TGFb inhibitor -3%, IL1B secr inh -57*, ATXN2 expr inh -2%, HepG2 viability -4% and ATXN viability inactive.
Screening CCOc1cc2ncc(C#N)c(Nc3ccc(F)c(Cl)c3)c2cc1NC(=O)C=CCN(C)C returned ATXN2 expr inh 22µM*.
For O=C(NNC(=S)Nc1ccc(Cl)cc1)c1ccccc1OC(F)F the results were TGFb inhibitor 14µM*, IL1B secr inh 20, ATXN2 expr inh inconclusive, HepG2 viability -59% and ATXN viability inactive.
Screening COc1ccc(C(=O)c2sc(Nc3ccccc3)c(C(=O)Nc3ccc(OC)c(OC)c3)c2N)cc1 returned TGFb inhibitor -24%, IL1B secr inh -5, ATXN2 expr inh -11%, HepG2 viability -27% and ATXN viability inactive.
c1cncc(OC2CCN(Cc3ccc4c(c3)CN(Cc3nc5ccccc5s3)CCO4)CC2)c1 was read as ATXN viability inactive.
For Cc1ccc(-n2nc(CO)c(C(=O)NC(C)CCCc3ccccc3)n2)cc1 (stereo unspecified) the results were TGFb inhibitor 0% and HepG2 viability -36%.
For Cc1nc(NCC(=O)c2c[nH]c3ccccc23)sc1C the results were TGFb inhibitor inconclusive and HepG2 viability -17%.
